Measurements as given in PubChem BioAssay AID598 (SRMLSC, 2007).
Out of some 85,000 compounds screened, about 5,100 (6%) were called active. Shown is part of a subset that was picked to be rich in actives. Unmarked numbers belong to inactive results.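 The calls were made as follows: active = viability at or below 40%; inactive = viability above 40%.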

assay: H69AR cell viability reduction – human, 86K library, primary screen (AID 598); conditions: H69AR lung tumor viability, ATP luminescence, 72 h; at 10 µM; active compounds read low;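 also: multidrug resistant small cell line overexpressing MRP-1 efflux transporter; 100% = mean luminescence of untreated control wells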

| Compound | viability |
| --- | --- |
| O=C(c1ccc2c(c1)OCO2)N1CCOCC1 | 96.2% |
| COc1ccc2c(c1)cc1n2CCN=C1NN | 90.8% |
| CCOC(=O)N1CCN(C(=O)c2ccc3c(c2)N(Cc2ccc(C)cc2)CCS3)CC1 | 30.8% (active) |
| CCCCc1nnc(NC(=O)CS(=O)(=O)Cc2ccccc2)s1 | 97% |
| COc1ccc(-n2c(C)nc3c(cnn3-c3ccccc3)c2=O)cc1 | 19.6% (active) |
| COc1ccccc1N=C(C)C1=C(O)COC1=O | 92.4% |
| COc1ccccc1NC(=O)CSc1nc2sc(C)c(C)c2c(=O)n1Cc1ccco1 | 58.9% |
| NC(=O)C1(N2CCCCC2)CCN(C2CC(=O)N(Cc3ccc(N4CCCC4=O)cc3)C2=O)CC1 (stereo not drawn) | 100% |
| Cn1c(SCC(=O)NC2CCCCC2)nnc1-c1cc2ccccc2o1 | 91% |
| Cc1ccc(-c2cnc(NC(=O)CCC(=O)N(C)Cc3ccccc3)n2C)cc1 | 100% |
| CNC(=S)N1N=C(c2ccccc2)CC1c1ccc(Br)cc1 (stereo not drawn) | 76.7% |
| Cc1nn(Cc2ccccc2)c2c1C(c1ccccc1)C(C#N)=C(N)O2 (stereo not drawn) | 76.3% |
| COCCNS(=O)(=O)c1cc(Br)ccc1OC | 106% |
| O=C(Oc1ccccc1C(=S)N1CCCCC1)c1cc([N+](=O)[O-])cc([N+](=O)[O-])c1 | 94.3% |
| CCCCCN1CC(O)=C(c2ccccc2)C1=N | 88.7% |
| COc1ccc2[nH]c(=O)c(CN(Cc3nnnn3CCc3ccccc3)CC3CCCO3)cc2c1 (stereo not drawn) | 67.1% |
| O=[N+]([O-])c1ccc(Oc2ccc(F)cc2Br)c2ccncc12 | 17.6% (active) |
| O=C(O)CCC(=O)NCc1ccc(C(=O)O)cc1 | 96% |
| Cc1cccc(NC(=O)Nc2cccc(Oc3c(F)c(F)c(F)c(F)c3F)c2)c1 | 8.13% (active) |
| COC(=O)c1ccccc1Oc1c(F)c(F)nc(N2CCOCC2)c1F | 67.1% |
| CC(=O)c1cc2c(cc1NC(=O)CN1CCCCCC1)OCO2 | 79.5% |
| C=CCn1c(SCC(=O)/C(C#N)=C(\C)N)nc2sc(C)c(C)c2c1=O | 6.3% (active) |
| Cc1cc(C(=O)OC(C)C(=O)Nc2cccc(S(=O)(=O)N3CCOCC3)c2)c(C)o1 (stereo not drawn) | 102% |
| COC(=O)c1cc(NC(=O)CC2C(=O)NCCN2C(=O)c2ccc(F)cc2)cc(C(=O)OC)c1 (stereo not drawn) | 80% |
| CC1=CC(=O)C=CC1(C)C(Cl)(Cl)Cl (stereo not drawn) | 105% |
| Cc1ccc(-n2c(CNc3ccc(F)cc3)nnc2SCC(=O)N2CCOCC2)cc1 | 92% |
| CC(C)(C)N1CC(c2nc3ccccc3n2Cc2ccc(F)cc2)CC1=O (stereo not drawn) | 79.4% |
| COc1cccc(-c2nnc(NC(=O)c3ccc(S(=O)(=O)N(CC(C)C)CC(C)C)cc3)o2)c1 | 13.2% (active) |
